Screening results: PubChem BioAssay, National Center for Advancing Translational Sciences (NCATS)
The sample as a whole holds a higher share of hits than the screen did.
KDM5B inh: inhibitors of human KDM5B histone demethylase; AID 1347165; 2.6% of 220,000 active; Potency, µM (series often up to 57.7 µM), hits mostly inhibitors; KDM5B demethylase, FDH-coupled NADH fluorescence (FDH is formaldehyde dehydrogenase); active = well fitted inhibition curve with a large enough effect; note: 0% is about no effect; nearly all actives have a fitted effect of over 70% in size
Target sequence (Q9UGL1 whole entry, looked up): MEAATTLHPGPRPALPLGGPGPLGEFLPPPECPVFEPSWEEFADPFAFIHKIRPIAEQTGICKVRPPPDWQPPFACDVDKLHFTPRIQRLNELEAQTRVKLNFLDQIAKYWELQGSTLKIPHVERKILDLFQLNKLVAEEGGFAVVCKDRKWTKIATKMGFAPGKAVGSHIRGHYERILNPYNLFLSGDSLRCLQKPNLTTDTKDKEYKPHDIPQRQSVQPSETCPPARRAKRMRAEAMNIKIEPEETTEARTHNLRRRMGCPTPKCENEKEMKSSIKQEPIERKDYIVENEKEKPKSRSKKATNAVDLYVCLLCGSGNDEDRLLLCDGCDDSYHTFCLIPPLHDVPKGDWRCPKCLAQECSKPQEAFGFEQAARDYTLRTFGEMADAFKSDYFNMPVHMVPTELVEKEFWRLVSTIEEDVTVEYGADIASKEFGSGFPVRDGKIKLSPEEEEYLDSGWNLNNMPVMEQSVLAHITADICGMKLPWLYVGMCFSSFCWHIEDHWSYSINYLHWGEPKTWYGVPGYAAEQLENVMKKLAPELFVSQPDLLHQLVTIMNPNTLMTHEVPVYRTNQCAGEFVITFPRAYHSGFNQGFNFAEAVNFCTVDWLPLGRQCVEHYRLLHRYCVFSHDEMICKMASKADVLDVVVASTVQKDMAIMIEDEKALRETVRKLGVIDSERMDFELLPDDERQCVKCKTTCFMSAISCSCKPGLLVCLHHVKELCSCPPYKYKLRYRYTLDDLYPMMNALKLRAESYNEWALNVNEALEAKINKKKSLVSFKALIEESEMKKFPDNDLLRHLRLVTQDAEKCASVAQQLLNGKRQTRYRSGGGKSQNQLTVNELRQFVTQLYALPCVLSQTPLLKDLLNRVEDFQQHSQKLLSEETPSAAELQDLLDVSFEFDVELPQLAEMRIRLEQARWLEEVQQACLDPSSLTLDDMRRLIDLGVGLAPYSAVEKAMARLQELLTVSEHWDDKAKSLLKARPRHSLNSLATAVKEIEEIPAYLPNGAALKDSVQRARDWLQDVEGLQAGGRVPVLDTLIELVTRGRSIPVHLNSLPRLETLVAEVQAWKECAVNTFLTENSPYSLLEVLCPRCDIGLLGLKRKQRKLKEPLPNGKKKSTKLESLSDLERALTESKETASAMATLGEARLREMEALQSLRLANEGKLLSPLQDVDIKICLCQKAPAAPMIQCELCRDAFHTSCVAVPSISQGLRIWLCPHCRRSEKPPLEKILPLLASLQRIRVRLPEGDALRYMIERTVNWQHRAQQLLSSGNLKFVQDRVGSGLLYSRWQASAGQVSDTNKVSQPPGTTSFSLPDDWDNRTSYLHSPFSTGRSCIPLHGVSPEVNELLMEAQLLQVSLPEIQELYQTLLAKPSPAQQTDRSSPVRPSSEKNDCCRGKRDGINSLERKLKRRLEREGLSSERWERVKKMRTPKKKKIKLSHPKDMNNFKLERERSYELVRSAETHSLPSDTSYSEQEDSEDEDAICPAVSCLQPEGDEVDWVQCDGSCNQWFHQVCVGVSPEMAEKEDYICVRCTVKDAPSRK
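Inhibition is measured as reduced NADH fluorescence generation from FDH coupling to formaldehyde release. Truncated KDM5BΔAP at 200 nM final acts on H3K4me3 peptide (12.5 µM in substrate mix) in pH 7.5 HEPES buffer with Tween-20, 30 min, room temperature.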
Active calls of the source: *; i = inactive. Potency is the fitted concentration of half-maximal effect.

SMILES	KDM5B inh
Cc1ccc(-c2ncc(C(=O)NCCN3CCN(C)CC3)c(-c3ccncc3)n2)cc1	i
CCCNC(=O)c1ccc(OC)c(S(=O)(=O)NCC)c1	i
c1coc(CNCc2ccc3cc[nH]c3c2)c1	i
Cc1ccccc1-n1nc(C)c(CCC(=O)NCC(C)C)c1Oc1cccc(F)c1	22µM*
Fc1cccc(CN2CCCC3(CCN(c4cnccn4)C3)C2)c1F (stereo not given)	28µM*
O=C(c1cnc(N2CCOCC2)c2ccccc12)N1CCN(c2ccc(F)cc2)CC1	i
COc1cccc2cc(C(=O)OCC(=O)NCc3ccc4c(c3)OCO4)c(=O)oc12	i
O=C(NCCc1ccc(Cl)cc1)C1CCOCC1	i
O=C(Nc1ccc(Cl)cc1Cl)c1c[nH]c2cccnc12	i
CN(C)Cc1ccc2c(c1)c(OC(C)(C)C(=O)NC1CC1)nn2Cc1ccccc1	35µM*
CNc1nc(-c2ccc(NS(C)(=O)=O)cc2)cs1	i
CN(C)C(=O)c1ccc2c(c1)NC(C)(COc1ccc3[nH]ccc3c1)CO2 (stereo not given)	i
O=C(OCc1ccccc1)N1CCn2ncc(C(=O)N3CCOCC3)c2C1	i
COCC1CN(S(=O)(=O)Cc2ccccc2)CC12CCNCC2 (stereo not given)	i
COc1ccc(-c2[nH]nc3ncc(-c4ccc(OC)nc4)nc23)c(C)c1	i
O=C(Nc1ccc(F)c(F)c1)c1cnc2ccccc2n1	i
COc1ccc2c(C)c(CCC(=O)Nc3ccc(NC(C)=O)cc3)c(=O)oc2c1	i
CCOC(=O)C(C(=O)OCC)C(NC(=O)OC)C(Cl)(Cl)Cl (stereo not given)	i
Cc1cccc(C(=O)N2CCCC3(C2)NC(=O)N(Cc2ccccc2)C3=O)c1 (stereo not given)	i
CCn1ncc(N2CCC(NC(=O)c3cccs3)CC2)cc1=O	i
Cc1ccccc1-n1nc(-c2c(C)nc3c(OCC(=O)OC(C)(C)C)cccn3c2=O)cc1C	20µM*
O=C(N1CCC[C@H]1c1nc(-c2ccccc2Cl)no1)C1(c2ccccc2)CC1	i
CC(C)(C)NC(=S)NN	i
N#Cc1ccc(OCC(=O)NOCc2ccccc2)cc1	i
CC(C)c1ccc(NC2=N[C@H]3[C@@H](O)[C@H](O)C[C@H](C(=O)NC4CCCC4)[C@H]3S2)cc1	i
SMILES	KDM5B inh
O=C(Cn1cccc1-c1nc(-c2ccc3c(c2)OCO3)no1)NCCc1ccc(Cl)cc1	i
O=C1c2cc(N3CCOCC3)nc(-c3cccc(O)c3)c2CN1CC(F)(F)F	40µM*
Cc1cc(C)c(NC(=O)C23CC4CC(C2)CC(c2ccccc2)(C4)C3)c(Cl)c1	i
COc1ccccc1CNC(=O)c1cc2c(N3CCCC3)nc(C)cn2n1	28µM*
COCCNC(=O)[C@@H]1Cc2cn(Cc3ccncc3)c3cccc(c23)[C@H](CC(C)C)N1	i
COc1cccc(CN2CCC3(CC2)CC(O)CCO3)n1 (stereo not given)	i
Fc1cccc(CN(Cc2ccco2)C2CCCC2)c1	i
COCCN1C(=O)CSC12CCN(C(=O)NCc1ccccc1)CC2	i
O=C(O)CCC1CCN(c2cc(NC3CC3)ncn2)CC1	i
O=C(O)CCC(=O)N[C@H]1CCN2C(=O)c3ccc(Cl)cc3NC(=O)[C@H]12	i
CCOc1ccc(C2Cn3nnc(-c4nc(C)no4)c3CO2)cc1 (stereo not given)	i
Cc1ccc(C)c(S(=O)(=O)N2CCC(n3cnnc3C(C)C)CC2)c1	i
COc1cccc(-c2cc(-c3ccccc3)nc3c(C)noc23)c1	32µM*
Cc1cc(C)c(CNC(=O)c2nc(-c3ccccc3C#N)cc3c2ccn3C(C)C)c(=O)[nH]1	i
Cc1ccc(C(=O)N2CCC23Cc2ccccc2NC3=O)cc1 (stereo not given)	i
O=S1(=O)N=C(SCc2ccccc2)N(Cc2ccccc2)c2ccccc21	i
Cc1noc(C)c1CC(=O)N1CCC(c2noc(-c3cnccn3)n2)C1 (stereo not given)	i
Cc1nc(-c2cccc(Cl)c2)n(Cc2nc(-c3ccc(OC(C)C)cc3)oc2C)c(=O)c1CCO	11µM*
COc1ccc(CNC(=O)c2noc(-c3ccc(C)cc3)n2)cc1OC	i
CC1Oc2ccc(NC(=O)C3CCCC3)cc2CN(Cc2ccc(F)cc2)C1=O (stereo not given)	i
O=C1CC(c2ccccc2)N(C(=O)CNC(=O)c2c[nH]c3ccccc23)CCCCCN1 (stereo not given)	28µM*
CCOCCCNC(=O)c1c(C)noc1-c1ccc(OC(F)(F)F)cc1	i
COc1cc(F)ccc1-c1nccc2c(=O)cc(-c3cccnc3)oc12	i
CCO[C@H]1CN(C(=O)CCc2ccc(-c3ccc(Cl)cc3)[nH]2)C[C@@H]1O	28µM*
CC(Cn1cccn1)C(=O)N1CCc2[nH]nc(-c3ccc(Cl)cc3)c2C1 (stereo not given)	i
SMILES	KDM5B inh
CN(C)C(=O)c1cc2c(s1)CCC(C(=O)N1CCN(c3cccc(Cl)c3)CC1)C2 (stereo not given)	i
CN(C)C[C@@H]1CN(Cc2cccnc2)C[C@H]1NC(=O)c1ccc(C#N)cc1	i
COCCNC(=O)c1cc(-c2ccccc2Cl)nc2ccccc12	i
O=C(CNc1cccc(S(=O)(=O)N2CCOCC2)c1)N1CCN(C(=O)c2cccs2)CC1	i
Cc1ccc(-c2nc(C(=O)N3CCN(c4ccccc4)CC3)no2)cc1	i
COc1ccc(-c2onc(C)c2C(=O)NCCc2cccc(OC)c2)cc1	i
COCCn1ncc(N2CCC(NC(=O)C(C)c3ccccc3)CC2)cc1=O (stereo not given)	i
O=C(OCc1cccc(F)c1F)c1ccc(CN2CCCC2=O)cc1	i
CN(C)c1ccc2ncc(Nc3ccc(Cl)cn3)n2n1	35µM*
CC(=O)Nc1cccc(-c2nc(N3CCOCC3)cc3c2CN(Cc2cnn(C)c2)C3=O)c1	28µM*
O=C(NCCCNc1ccccc1)NCCc1ccccn1	i
Cc1ccc(C(=O)C(C#N)C(=O)NC2CCCCC2)cc1C (stereo not given)	i
CCNC(=O)N1CCC(CCOc2ccccc2)C1 (stereo not given)	i
O=C(c1nc(-c2cccc(C(F)(F)F)c2)c2ccccn12)N1CCN(c2ncccn2)CC1	25µM*
O=C(Nc1ccc(Oc2ccccc2)cc1)O[C@@H]1CO[C@H]2[C@@H]1OC[C@@H]2NS(=O)(=O)c1ccc2ccccc2c1	22µM*
CCN(CC)/C(C)=N/C(=S)Nc1ccccc1	i
COCc1ccc2c(c1)c(OC(C)(C)C(=O)N1CC(O)C1)nn2CCC(C)C	35µM*
C#CCNC(=O)c1csc(-c2ccc(C)cc2)n1	i
COc1ccc(C2Cn3cnc(-c4nc(-c5ccc6c(c5)OCO6)no4)c3CO2)cc1 (stereo not given)	14µM*
O=C1Nc2ccccc2CN(CC2CC2)C12CCNC2 (stereo not given)	i
CCS(=O)(=O)N1CCC(N2CCCC(C(=O)NCCc3ccccc3)C2)CC1 (stereo not given)	i
COc1cc(C(=O)NC2CCN(c3cc(-c4ccccc4)[nH]n3)CC2)cc(OC)c1OC	i
O=C(c1cccs1)N1CCN(Cc2ccc(=O)n(CC3CC3)c2)CC1	i
CN(C)C(=O)c1cc2c(s1)CCC(C(=O)N1CCN(c3ccccc3)CC1)C2 (stereo not given)	i
CN(CC(=O)Nc1ccc(Nc2ccccc2)cc1)S(=O)(=O)c1ccccc1	i
COc1ccc(S(=O)(=O)N2CCC3(CC2)CC(CC(=O)N2CCCC2)CCO3)cc1 (stereo not given)	i
